Assay outcomes deposited in PubChem by The Scripps Research Institute Molecular Screening Center.
MITF inh = human MITF inhibition, primary screen; AlphaScreen MITF homodimerization, bead proximity signal; inhibition, % at 2.6 µM; 650,000 compounds, 0.91% hits; AID 1259374; O75030; in the data active means inhibition above about 50%;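 further: 0% = vehicle wells with protein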
TEAD-YAP inh = TEAD-YAP interaction inhibition; inhibition, % at 9.12 µM; 640,000 compounds, 1.4% hits; HEK-TIYL cells, TEAD-Gal4/YAP UAS-luciferase luminescence; in the data active means inhibition above about 32%;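 further: 0% = median of test compound wells and 100% = reference inhibitor wells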
GPR151 ag = human GPR151 activation; Q8TDV0; PathHunter beta-arrestin GPR151 cells, luminescence; activation, % at 11.2 µM; 650,000 compounds, 1% hits; AID 1508602; in the data active means activation above about 4.9%;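 further: 0% = median of compound wells and 100% = cells with positive control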
FBW7 activator = human FBW7 E3 ligase activation, primary screen; Q969H0; AlphaScreen FBW7–phospho-cyclin E peptide binding, activator screen; normalized activity (activation), % at 26.1 µM; 650,000 compounds, 0.13% hits; in the data active means normalized activity above about 1.9%;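 further: purified mutant Fbw7 with reduced substrate affinity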
Target sequence (Q969H0 whole entry, looked up): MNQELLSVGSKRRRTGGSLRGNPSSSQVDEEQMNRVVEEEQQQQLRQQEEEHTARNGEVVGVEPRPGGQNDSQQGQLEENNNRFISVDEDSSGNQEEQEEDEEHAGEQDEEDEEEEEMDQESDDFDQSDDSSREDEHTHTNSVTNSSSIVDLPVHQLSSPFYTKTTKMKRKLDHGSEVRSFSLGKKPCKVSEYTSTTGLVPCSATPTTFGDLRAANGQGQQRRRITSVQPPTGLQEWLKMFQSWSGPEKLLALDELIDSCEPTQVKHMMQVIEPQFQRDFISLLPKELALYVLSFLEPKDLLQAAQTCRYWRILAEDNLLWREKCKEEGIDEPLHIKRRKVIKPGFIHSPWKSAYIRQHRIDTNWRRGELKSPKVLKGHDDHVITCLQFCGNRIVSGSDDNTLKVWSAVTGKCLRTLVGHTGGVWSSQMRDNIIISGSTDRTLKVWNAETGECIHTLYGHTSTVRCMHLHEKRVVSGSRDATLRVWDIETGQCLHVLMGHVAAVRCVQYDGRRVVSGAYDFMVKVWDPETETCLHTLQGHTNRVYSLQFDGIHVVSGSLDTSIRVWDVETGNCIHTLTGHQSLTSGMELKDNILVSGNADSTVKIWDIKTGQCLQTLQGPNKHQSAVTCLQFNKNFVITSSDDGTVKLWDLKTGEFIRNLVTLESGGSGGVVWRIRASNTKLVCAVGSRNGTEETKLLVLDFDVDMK
* = called active by the depositor. An excerpt weighted towards active compounds, which were near 3.4% of everything screened.

Cc1ccc(C2CC(=O)NC(SCC(=O)Nc3cc(Cl)cc(Cl)c3)=C2C#N)cc1 (stereo unspecified) was read as MITF inh -8, TEAD-YAP inh 3, GPR151 ag 2 and FBW7 activator 0.
`Cc1cc(C)c2c(c1)cc(CN(C(=O)C1CCC1)C1CCCC1)c1nnnn12` gave MITF inh -1, TEAD-YAP inh -5, GPR151 ag 1 and FBW7 activator 0.
Screening CCOC(=O)c1ccc(NC(=O)c2cn(CCC#N)nc2-c2ccc(F)cc2)cc1 returned MITF inh 2, TEAD-YAP inh 1, GPR151 ag 0 and FBW7 activator 0.
`CCN1CCN(C(=O)NCc2noc3ccc(C)cc23)CC1` gave MITF inh 7, TEAD-YAP inh 9, GPR151 ag -1 and FBW7 activator 0.
`N#Cc1ccsc1NC(=O)c1ccc2c(c1)CCCC2` gave MITF inh 3, TEAD-YAP inh 43*, GPR151 ag -6 and FBW7 activator 0.
CC(Oc1ccccc1)C(=O)NCc1cc(-c2ccc3c(c2)OCO3)on1 (stereo unspecified) was read as MITF inh 4, TEAD-YAP inh -1, GPR151 ag 0 and FBW7 activator 0.
For c1cncc(-c2nc(NCCCn3ccnc3)cc(-c3ccncc3)n2)c1 the results were MITF inh 13, TEAD-YAP inh 13, GPR151 ag -1 and FBW7 activator -1.
For Oc1c(C(c2ccccn2)N2CCCC2)ccc2cccnc12 (stereo unspecified) the results were MITF inh 107*, TEAD-YAP inh 67*, GPR151 ag 2 and FBW7 activator 0.
CCOC(=O)C1=C(C)NC(=O)NC1c1ccc(-c2ccccc2)cc1 (stereo unspecified) was read as MITF inh -1, TEAD-YAP inh 40*, GPR151 ag 5 and FBW7 activator 0.
Cc1cccc(Nc2nc3nonc3nc2Nc2ccc(F)cc2)c1C was read as MITF inh 10, TEAD-YAP inh 35*, GPR151 ag 1 and FBW7 activator 0.
`Cc1nc2sccn2c1-c1csc(Nc2cccc(O)c2)n1` gave MITF inh -7, TEAD-YAP inh 37*, GPR151 ag 0 and FBW7 activator 0.
Screening CCCNC(=O)C1CCN(C(=O)N2CC(C)Oc3ccccc32)CC1 (stereo unspecified) returned MITF inh -5, TEAD-YAP inh 5, GPR151 ag -2 and FBW7 activator 0.
For CCN(CC)c1ccc2cc(-c3nc(-c4ccccc4)cs3)c(=O)oc2c1 the results were MITF inh -14, TEAD-YAP inh 10, GPR151 ag 0 and FBW7 activator 0.
O=c1oc2cc(Br)c(O)c(Br)c2s1 was read as MITF inh 59*, TEAD-YAP inh -4, GPR151 ag 0 and FBW7 activator -1.
`O=C(O)c1cc([N+](=O)[O-])ccc1Sc1ncn[nH]1` gave MITF inh -11, TEAD-YAP inh -6, GPR151 ag 1 and FBW7 activator 0.
Cc1cc(OCC(O)CNC(C)C)ccc1C(C)C (stereo unspecified) was read as MITF inh -16, TEAD-YAP inh 51*, GPR151 ag 0 and FBW7 activator 0.
COc1cc(CNc2ccnc3c(-c4cccc(C(C)=O)c4)cnn23)cc(OC)c1OC was read as MITF inh 12, TEAD-YAP inh 10, GPR151 ag 1 and FBW7 activator -1.
For CCOCC(=O)Nc1cc(-c2cn3nc(OC)ccc3n2)ccc1F the results were MITF inh -10, TEAD-YAP inh 68*, GPR151 ag -6 and FBW7 activator 0.
For CCN(CC)c1ccc(NC(=S)Nc2ccc(S(N)(=O)=O)cc2)cc1 the results were MITF inh 74*, TEAD-YAP inh 5, GPR151 ag 0 and FBW7 activator 0.
O=C(Nc1ccc(CN2CCOCC2)cc1)c1ccc(N2CCCCC2)c([N+](=O)[O-])c1 was read as MITF inh -8, TEAD-YAP inh 14, GPR151 ag 2 and FBW7 activator 0.
For Cc1cc(CN2CCC(Oc3ccc(C(=O)NCc4ccncc4)cc3)CC2)oc1C the results were MITF inh -13, TEAD-YAP inh 33*, GPR151 ag 0 and FBW7 activator 0.
For O=C(NCCc1ccccc1)C1CCC(Cn2c(SCC(=O)N3CCN(c4ccccc4)CC3)nc3ccccc3c2=O)CC1 (stereo unspecified) the results were MITF inh 2, TEAD-YAP inh 7, GPR151 ag -1 and FBW7 activator 0.
COC(=O)CSc1nc(-c2ccco2)cc(C(F)(F)F)c1C#N was read as MITF inh 0, TEAD-YAP inh 11, GPR151 ag -1 and FBW7 activator 2.0*.
`COc1ccc(C)cc1S(=O)(=O)N(C)CC(=O)Nc1ccccc1F` gave MITF inh -2, TEAD-YAP inh -1, GPR151 ag 3 and FBW7 activator 0.
